From the supplement of paper PMC11732987, “Enantioselective OTUD7B fragment discovery through chemoproteomics screening and high-throughput optimisation” (Communications Chemistry, 2025)

Key:
Assay in all cases: log2 ratio of Biotin-Ahx-Ub-VS probe labelling (fragment/DMSO); higher = less target engagement (more negative = stronger competition), active = hit call of the paper (q ≤ 0.05, log2 ratio ≤ -1)
Settings in all cases: compound concentration: 200 uM; treatment time: 3 h
USP34 = USP34 (UniProt Q70CQ2)
Chain of USP34 (Q70CQ2 whole entry, the tested form may be a part): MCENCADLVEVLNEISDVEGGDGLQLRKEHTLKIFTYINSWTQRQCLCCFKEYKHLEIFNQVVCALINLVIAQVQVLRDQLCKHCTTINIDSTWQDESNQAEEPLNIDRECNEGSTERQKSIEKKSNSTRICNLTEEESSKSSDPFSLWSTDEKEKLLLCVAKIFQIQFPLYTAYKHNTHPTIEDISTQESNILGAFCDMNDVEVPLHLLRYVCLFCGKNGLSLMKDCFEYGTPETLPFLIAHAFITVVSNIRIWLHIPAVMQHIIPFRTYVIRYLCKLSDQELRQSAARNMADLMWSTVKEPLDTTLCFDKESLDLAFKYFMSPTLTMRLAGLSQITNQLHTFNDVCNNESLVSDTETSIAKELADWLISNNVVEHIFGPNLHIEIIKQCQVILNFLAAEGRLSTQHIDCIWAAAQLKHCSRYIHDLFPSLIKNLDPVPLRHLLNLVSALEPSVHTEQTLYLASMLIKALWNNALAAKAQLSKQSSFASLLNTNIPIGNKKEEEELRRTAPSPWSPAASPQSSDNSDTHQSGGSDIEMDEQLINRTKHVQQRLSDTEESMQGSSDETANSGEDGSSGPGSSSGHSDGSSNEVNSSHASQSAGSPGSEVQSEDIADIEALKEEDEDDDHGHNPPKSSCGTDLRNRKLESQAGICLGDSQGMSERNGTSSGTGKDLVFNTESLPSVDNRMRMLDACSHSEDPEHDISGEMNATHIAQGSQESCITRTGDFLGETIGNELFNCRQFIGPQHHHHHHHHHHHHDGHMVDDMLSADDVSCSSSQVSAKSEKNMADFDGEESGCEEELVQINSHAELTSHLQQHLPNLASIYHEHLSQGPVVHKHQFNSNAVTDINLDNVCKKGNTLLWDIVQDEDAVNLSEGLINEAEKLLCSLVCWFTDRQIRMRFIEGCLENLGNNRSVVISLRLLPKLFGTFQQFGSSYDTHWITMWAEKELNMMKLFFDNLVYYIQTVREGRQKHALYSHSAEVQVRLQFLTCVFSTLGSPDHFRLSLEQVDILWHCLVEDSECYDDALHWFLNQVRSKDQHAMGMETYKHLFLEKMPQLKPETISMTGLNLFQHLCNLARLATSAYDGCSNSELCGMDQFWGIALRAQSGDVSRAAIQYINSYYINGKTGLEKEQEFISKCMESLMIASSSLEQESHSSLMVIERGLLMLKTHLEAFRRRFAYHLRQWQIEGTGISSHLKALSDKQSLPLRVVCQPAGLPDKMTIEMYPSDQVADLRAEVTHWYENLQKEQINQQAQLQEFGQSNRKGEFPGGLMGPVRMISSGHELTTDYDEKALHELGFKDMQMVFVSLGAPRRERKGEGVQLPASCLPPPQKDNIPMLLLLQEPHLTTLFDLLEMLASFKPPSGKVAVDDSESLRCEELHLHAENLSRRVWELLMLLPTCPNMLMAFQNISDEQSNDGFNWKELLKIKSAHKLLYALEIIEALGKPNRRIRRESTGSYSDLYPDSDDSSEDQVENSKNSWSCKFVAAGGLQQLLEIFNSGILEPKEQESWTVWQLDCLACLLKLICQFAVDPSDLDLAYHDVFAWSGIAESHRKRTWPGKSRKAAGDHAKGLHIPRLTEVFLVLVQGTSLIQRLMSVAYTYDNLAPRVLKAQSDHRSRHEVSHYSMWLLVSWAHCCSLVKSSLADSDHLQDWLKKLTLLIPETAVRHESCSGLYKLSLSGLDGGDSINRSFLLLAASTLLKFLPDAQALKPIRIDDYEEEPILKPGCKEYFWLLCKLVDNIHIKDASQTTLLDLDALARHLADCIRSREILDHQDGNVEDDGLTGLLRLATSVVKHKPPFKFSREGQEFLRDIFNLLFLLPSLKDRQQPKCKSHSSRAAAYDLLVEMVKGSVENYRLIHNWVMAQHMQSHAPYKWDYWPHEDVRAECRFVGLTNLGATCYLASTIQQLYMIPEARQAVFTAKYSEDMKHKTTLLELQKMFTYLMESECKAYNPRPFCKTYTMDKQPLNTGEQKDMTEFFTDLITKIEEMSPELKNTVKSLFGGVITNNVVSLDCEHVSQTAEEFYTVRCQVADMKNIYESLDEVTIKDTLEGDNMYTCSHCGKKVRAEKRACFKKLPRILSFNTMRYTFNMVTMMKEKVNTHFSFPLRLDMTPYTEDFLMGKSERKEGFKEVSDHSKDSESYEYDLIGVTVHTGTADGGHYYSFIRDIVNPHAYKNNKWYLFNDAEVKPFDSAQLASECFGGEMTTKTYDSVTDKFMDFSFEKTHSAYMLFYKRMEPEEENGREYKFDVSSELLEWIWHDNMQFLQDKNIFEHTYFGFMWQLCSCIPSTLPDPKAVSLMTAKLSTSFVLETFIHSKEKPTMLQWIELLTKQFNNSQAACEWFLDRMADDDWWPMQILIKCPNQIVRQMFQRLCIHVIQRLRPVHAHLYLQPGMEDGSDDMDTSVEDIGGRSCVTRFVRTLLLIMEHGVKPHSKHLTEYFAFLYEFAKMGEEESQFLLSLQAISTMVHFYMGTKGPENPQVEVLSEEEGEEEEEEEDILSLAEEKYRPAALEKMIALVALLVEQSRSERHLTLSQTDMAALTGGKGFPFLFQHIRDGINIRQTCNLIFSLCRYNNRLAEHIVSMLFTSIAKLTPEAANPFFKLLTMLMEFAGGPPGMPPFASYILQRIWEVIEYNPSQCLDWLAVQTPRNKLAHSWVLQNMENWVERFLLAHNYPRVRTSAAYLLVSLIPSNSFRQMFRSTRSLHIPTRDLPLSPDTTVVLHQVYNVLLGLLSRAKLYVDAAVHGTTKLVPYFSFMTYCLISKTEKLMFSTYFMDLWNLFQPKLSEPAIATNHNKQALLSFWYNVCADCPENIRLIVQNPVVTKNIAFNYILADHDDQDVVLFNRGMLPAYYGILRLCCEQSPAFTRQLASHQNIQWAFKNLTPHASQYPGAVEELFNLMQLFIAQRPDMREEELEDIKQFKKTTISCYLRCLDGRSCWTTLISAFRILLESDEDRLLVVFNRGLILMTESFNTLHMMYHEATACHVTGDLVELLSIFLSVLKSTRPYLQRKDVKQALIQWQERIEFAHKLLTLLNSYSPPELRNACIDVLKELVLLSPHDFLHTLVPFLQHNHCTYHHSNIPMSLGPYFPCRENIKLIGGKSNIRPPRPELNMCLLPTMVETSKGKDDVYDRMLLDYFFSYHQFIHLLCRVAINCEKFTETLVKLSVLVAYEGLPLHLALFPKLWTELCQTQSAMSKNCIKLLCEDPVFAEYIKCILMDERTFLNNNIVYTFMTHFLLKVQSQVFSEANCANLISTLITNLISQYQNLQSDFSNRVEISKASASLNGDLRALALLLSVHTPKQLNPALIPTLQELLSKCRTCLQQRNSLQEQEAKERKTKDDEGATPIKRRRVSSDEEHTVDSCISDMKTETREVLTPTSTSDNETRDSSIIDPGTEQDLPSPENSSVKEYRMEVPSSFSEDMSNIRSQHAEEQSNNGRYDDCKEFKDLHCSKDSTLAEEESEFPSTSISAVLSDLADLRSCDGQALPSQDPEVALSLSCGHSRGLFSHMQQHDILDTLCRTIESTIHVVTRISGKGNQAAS
Method in brief: (§1)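 Labelled DUBs were enriched with NeutrAvidin, digested with LysC and trypsin, and run by diaPASEF LC-MS/MS. The labelling used Biotin-Ahx-Ub-VS at 0.5 µM final for 1 h on HEK293T lysate (495 µg per sample) previously treated in triplicate with fragment at 200 µM or vehicle for 3 h. Values are average log2 fragment/vehicle ratios by unpaired t-test on global-median-normalised Spectronaut quantities of proteins with ≥2 unique peptides.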

USP36 = molecular target: T1, USP36 (UniProt Q9P275)
T1 sequence (whole entry): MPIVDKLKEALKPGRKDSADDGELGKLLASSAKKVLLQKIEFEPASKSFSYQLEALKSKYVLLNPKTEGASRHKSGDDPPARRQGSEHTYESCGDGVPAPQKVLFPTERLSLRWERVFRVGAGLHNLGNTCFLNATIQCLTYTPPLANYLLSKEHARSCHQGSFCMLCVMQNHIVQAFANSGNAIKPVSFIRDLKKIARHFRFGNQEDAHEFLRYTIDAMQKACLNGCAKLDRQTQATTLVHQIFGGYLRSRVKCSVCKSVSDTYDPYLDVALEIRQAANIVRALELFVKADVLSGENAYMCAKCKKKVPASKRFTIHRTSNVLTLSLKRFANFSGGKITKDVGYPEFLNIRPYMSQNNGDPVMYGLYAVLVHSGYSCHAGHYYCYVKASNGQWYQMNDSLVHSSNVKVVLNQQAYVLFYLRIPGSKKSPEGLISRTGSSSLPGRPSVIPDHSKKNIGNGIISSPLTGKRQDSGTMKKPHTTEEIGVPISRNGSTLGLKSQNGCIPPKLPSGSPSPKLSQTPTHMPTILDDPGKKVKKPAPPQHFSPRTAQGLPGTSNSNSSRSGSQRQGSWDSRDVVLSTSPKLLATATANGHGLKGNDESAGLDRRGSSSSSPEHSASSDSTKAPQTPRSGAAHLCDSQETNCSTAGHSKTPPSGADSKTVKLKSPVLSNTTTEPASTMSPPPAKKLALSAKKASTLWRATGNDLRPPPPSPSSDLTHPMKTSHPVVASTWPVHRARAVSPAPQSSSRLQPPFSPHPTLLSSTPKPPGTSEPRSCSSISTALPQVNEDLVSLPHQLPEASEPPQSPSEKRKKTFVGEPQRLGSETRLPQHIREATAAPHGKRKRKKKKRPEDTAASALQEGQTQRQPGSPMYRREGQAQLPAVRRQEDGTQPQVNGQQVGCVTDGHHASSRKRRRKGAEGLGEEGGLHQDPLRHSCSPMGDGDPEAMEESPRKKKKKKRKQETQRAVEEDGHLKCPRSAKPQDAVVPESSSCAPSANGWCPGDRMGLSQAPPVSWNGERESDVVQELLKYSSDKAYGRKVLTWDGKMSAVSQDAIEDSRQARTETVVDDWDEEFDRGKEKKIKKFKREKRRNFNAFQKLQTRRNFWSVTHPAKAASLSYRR
Method in brief: as §1

USP38 = molecular target: T2, USP38 (UniProt Q8NB14)
T2 sequence (whole entry): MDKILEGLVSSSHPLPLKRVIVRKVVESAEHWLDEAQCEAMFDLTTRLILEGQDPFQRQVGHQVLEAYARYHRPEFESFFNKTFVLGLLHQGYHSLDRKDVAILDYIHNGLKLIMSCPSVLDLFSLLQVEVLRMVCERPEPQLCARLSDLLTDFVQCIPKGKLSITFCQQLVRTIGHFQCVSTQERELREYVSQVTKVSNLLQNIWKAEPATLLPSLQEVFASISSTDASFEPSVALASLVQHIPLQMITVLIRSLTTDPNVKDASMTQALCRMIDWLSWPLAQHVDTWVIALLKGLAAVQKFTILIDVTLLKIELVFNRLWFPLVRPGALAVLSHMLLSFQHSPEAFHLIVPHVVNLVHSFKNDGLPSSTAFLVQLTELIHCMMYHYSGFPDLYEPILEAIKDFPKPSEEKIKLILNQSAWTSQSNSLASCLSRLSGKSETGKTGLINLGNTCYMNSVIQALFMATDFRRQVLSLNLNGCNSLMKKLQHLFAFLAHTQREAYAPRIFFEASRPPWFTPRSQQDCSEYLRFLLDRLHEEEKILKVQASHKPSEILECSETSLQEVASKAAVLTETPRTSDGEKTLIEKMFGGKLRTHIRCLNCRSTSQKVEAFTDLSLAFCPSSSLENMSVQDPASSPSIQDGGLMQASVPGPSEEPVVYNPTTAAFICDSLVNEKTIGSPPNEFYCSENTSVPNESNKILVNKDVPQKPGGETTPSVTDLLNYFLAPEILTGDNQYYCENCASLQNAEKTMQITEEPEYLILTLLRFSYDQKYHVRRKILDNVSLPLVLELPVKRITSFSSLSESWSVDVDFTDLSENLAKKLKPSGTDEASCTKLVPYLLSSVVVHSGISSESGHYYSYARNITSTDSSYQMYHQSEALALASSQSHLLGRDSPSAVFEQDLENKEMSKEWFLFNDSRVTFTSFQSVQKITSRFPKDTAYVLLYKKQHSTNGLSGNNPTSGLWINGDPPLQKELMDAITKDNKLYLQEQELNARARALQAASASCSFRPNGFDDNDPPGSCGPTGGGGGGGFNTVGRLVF
Method in brief: as §1

USP39 = molecular target: T3, USP39 (UniProt Q53GS9)
T3 sequence (whole entry): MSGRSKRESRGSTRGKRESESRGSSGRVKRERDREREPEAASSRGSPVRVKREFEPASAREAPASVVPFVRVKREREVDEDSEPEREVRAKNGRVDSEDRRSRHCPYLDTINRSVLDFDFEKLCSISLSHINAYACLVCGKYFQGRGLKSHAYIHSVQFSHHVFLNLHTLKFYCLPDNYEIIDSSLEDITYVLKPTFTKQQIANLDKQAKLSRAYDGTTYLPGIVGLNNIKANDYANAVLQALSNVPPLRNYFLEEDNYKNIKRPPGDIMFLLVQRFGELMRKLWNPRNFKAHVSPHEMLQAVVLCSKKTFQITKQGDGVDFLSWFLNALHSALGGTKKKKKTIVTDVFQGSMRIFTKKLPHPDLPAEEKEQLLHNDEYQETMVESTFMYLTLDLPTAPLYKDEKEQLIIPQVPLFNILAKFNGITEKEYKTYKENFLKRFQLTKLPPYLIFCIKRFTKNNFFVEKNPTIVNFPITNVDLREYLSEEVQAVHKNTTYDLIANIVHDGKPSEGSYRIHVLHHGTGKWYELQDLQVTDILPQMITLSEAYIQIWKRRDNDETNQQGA
Method in brief: as §1

USP4 = molecular target: T4, USP4 (UniProt Q13107)
T4 sequence (whole entry): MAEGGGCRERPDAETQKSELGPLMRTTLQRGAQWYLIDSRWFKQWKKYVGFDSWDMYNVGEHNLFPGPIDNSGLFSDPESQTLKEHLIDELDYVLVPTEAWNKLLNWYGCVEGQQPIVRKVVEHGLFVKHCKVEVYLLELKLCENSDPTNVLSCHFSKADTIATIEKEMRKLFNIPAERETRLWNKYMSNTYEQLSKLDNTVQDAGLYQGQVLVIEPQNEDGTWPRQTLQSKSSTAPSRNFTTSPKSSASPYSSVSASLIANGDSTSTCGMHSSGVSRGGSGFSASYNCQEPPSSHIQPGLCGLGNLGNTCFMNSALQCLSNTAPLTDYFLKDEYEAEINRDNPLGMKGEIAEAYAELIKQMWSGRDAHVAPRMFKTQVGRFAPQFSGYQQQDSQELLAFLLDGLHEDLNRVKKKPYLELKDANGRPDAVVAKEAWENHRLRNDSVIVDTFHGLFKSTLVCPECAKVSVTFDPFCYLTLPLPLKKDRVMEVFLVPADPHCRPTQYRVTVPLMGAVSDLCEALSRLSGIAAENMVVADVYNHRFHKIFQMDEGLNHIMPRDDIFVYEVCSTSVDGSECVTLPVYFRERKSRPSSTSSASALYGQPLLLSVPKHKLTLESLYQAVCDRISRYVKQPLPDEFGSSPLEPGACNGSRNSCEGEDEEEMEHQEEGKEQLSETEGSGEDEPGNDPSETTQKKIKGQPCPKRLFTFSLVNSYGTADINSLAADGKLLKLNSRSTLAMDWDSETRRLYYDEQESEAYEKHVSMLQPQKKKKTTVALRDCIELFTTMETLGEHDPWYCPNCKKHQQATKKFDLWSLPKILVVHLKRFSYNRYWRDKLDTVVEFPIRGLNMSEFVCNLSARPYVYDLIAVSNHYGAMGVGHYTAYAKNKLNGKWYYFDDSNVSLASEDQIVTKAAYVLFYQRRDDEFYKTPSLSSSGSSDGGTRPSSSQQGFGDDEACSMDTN
Method in brief: as §1

Measured: log2 ratio of Biotin-Ahx-Ub-VS probe labelling

Cl.O=C(CCl)N1CCC(Cc2nccs2)C1 (stereo not given)
inactive: USP34 0.132 | USP36 -0.0197 | USP38 0.0569 | USP39 0.0712 | USP4 -0.165
